According to ChEMBL document CHEMBL3988442, “University of Dundee, Small-Polar-MMV Screening Library” (2021):

Experiments:
[1] = biological target: T1, Aspartate--tRNA(Asp/Asn) ligase (Mycobacterium tuberculosis (strain ATCC 25618 / H37Rv)) (UniProt P9WFW3); test: Assay for Asp RNA synthetase-1 from Mycobacterium tuberculosis; type: functional; set-up: scale not given: direction of the effect not stated beside the values; settings: 30 µM; further: in the data most compounds retested in dose-response had high values
T1 sequence (whole entry): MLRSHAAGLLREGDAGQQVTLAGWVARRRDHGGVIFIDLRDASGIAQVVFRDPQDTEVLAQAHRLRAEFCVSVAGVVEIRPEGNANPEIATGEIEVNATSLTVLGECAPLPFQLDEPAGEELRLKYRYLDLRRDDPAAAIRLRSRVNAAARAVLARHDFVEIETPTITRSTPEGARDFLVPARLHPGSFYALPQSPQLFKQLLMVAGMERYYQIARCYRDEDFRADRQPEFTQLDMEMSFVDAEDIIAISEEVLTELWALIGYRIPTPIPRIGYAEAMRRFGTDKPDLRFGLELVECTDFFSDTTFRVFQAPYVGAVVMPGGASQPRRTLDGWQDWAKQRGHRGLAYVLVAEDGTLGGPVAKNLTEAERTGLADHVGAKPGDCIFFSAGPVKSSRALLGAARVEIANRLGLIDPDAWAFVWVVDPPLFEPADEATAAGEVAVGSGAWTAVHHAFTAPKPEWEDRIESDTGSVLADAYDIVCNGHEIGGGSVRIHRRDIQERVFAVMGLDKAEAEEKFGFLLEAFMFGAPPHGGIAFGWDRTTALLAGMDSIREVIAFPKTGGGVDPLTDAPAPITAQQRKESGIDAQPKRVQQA

[2] = biological target: Shiga toxin 2 (Escherichia coli O157:H7) (UniProt P09385+P09386); test: E. coli 0.157:H7 Shiga Toxin SOP - stx2 screening assay; type: functional; set-up: scale not given: direction of the effect not stated beside the values; settings: 30 µM

Structure (SMILES) | Percent Effect [1] | Percent Effect [2]
CC(C)c1nc(CCNC(=O)NCc2ccnc(N(C)C)c2)cs1 | -0.713% | -13.1%
Cc1cc(NS(=O)(=O)c2ccccc2F)ccc1-n1cccc1C(=O)O | 6.98% | 0.354%
CC1COCCN1Cc1nc(-c2cccc(Br)c2)no1 (configuration not stated) | 4.5% | 32%
CCc1nccn1C1CCCN(C(=O)c2ccc3nncn3c2)C1 (configuration not stated) | -8.68% | 7.36%
CNC(=O)c1nc2c(s1)CCN(C(=O)Cc1ccc(OC)cc1)CC2 | 0.107% | -7.44%
CC(C)N(C)Cc1cn2c(n1)CN(C(=O)Cc1ccsc1)CC2 | 2.92% | -5.19%
Cc1nc(C)n(CC2CCCCN2CCCS(=O)(=O)N(C)C)n1 (configuration not stated) | 1.48% | -34.2%
Cc1cnn(CC2CCCCN2CC(=O)NCc2ccccn2)c1 (configuration not stated) | -0.659% | 0.25%
Cc1cnn(CC2CCCCN2C(=O)c2cc(Cl)c[nH]2)c1 (configuration not stated) | 1.83% | -31.9%
Cc1n[nH]cc1C(=O)N1CCCC(n2nnc3cc(F)ccc32)C1 (configuration not stated) | -7.43% | -9.56%
CC(=O)N1CC(=O)N(c2cnn(C)c2)CC12CCN(Cc1ccoc1)C2 (configuration not stated) | -2.35% | 0.489%
CC(CN1CCC2(CC1)c1nc[nH]c1CCN2S(C)(=O)=O)C(F)(F)F (configuration not stated) | 2.76% | 4.49%
CN1CCN(C(=O)c2cccc(OCc3cscn3)c2)CC1 | 0.522% | -26.5%
CCCc1noc(CCC(=O)N2CCCC2c2ccsc2)n1 (configuration not stated) | -1.06% | 8.4%
O=C(c1ccnnc1)N1C[C@@H](OCC2CCCC2)[C@H]2OCCC[C@H]21 | 7.95% | -3.97%
O=C(c1ccc(-n2ccnc2)nc1)N1CCCC(n2cccn2)C1 (configuration not stated) | -4.43% | 28.7%
CC(C)Cc1cc(NC(=O)c2ccc(=O)[nH]n2)n(C)n1 | -2.97% | -34.7%
Cc1cc(CN(C)C(=O)C2CCS(=O)(=O)C2)no1 (configuration not stated) | -3.37% | -1.66%
O=C1[C@H]2CC[C@H](CN(S(=O)(=O)c3ccccc3)C2)N1Cc1cscn1 | 1.23% | -25.8%
CC(C)c1ncc2c(n1)CN(Cc1ccc(C(N)=O)cc1)CC2 | -0.3% | -42.6%
O=C(Cn1nc(-c2ccc(F)cc2)oc1=O)NCc1ccc(F)cc1 | -2.48% | 32.8%

Structure (SMILES) | Percent Effect [1] | Percent Effect [2]
N#CC1(C(=O)NCCCNc2ccc(C(F)(F)F)cn2)CCCC1 | 2.12% | 21.2%
CC(C)Nc1nc(N2CCOCC2)nc2c1CN(CC(=O)N(C)C)CC2 | 12.1% | -23.6%
CC(C)n1cc(S(=O)(=O)N2CCCCC2)cn1 | -0.668% | -17.6%
COc1ccc(CN2C[C@@H]3OCCN(CC4CCCO4)[C@@H]3C2)cc1 (some centres not stated) | -0.535% | -4.29%
O=C(CCC1CCCC1)NCCn1nc(C2CCNC2)c2nccnc21 (configuration not stated) | 1.74% | -35.4%
CCc1ncc2c(n1)CN(Cc1nc(-c3ccccn3)no1)CC2 | 0.141% | -30.2%
O=C1COC2(CCN(C(=O)c3ccco3)CC2)CN1Cc1ccccn1 | -2.5% | -3.41%
Cn1cc(CN2CCn3c(CNC(=O)c4cccn4C)cnc3C2)cn1 | 12.8% | -22.6%
Cc1noc(C)c1CN1CCN(Cc2nccn2C)C(C)C1 (configuration not stated) | -3.74% | 1.27%
CC(C)c1cc(NC(=O)CN2CCc3ccccc3C2)on1 | -1% | -13%
CC(C)(C)c1nnc(CN2CCCC2c2noc(C3CC3)n2)o1 (configuration not stated) | 0.758% | 0.0549%
CC(Nc1cccc(CN2CCOC2=O)c1)C(=O)N1CCNC1=O (configuration not stated) | -0.922% | -28.6%
Cc1ccoc1C(=O)N1CCOCC2(CCN(c3ncccn3)C2)C1 (configuration not stated) | 5.74% | 8%
CCc1nc(CN(C)C2CCN(CCc3ccccn3)C2)no1 (configuration not stated) | 8.1% | -35.9%
Cc1nc(O)c2nnn(C[C@H]3CCCN3C(=O)c3cccc(F)c3)c2n1 | 2.16% | -4.92%
CC(C)OCCOCc1cccc(NC(=O)NCCn2ccnc2)c1 | 2.56% | -31.1%
CCCC(=O)Nc1sc(C(=O)OCC)c(C)c1C#N | -1.82% | 7.46%
O=S(=O)(C1CC1)N1CCO[C@H]2[C@H](OCC3CCCC3)CC[C@@H]21 | 0.291% | 8.36%
CC(C)c1nn(C)c(N(C)C)c1CNCCC(=O)NC1CCCC1 | -3.2% | -5.9%
Cc1nnc(N2CCOC(Cn3cccn3)C2)c(C#N)c1C (configuration not stated) | 3.88% | 19.5%
